Compound activity as filed in PubChem.
Only some compounds are listed: those with a hit (about 28% of all), similar ones and a draw of the others.
D1 mod: allosteric modulators of human D1 dopamine receptor. HEK293 D1, CRE-luciferase, dopamine EC30 potentiation; actives deviate in either direction. B-score at 10 µM. actives 5.9% (n = 58,000). AID 641;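 active means luminescence count or its row- and column-corrected plate score outside the 99.7% band of the plate's sample wells, on either side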
CYP2C9 inh: blocks human cytochrome P450 2C9 | P11712 | CYP2C9 Supersomes, luciferin-H conversion, luminescence | inhibition, % at 5 µM | actives 20% (n = 96,000) | AID 777;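 active means blocking of liver enzyme CYP2C9 beyond about 50% at 5 µM, limit read from the data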
CYP2C19 inhib: blocks human cytochrome P450 2C19 | P33261 | CYP2C19 Supersomes, luciferin-H EGE luminescence, 30 min | inhibition, % at 5 µM | actives 21% (n = 96,000) | AID 778;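 active means CYP2C19 inhibition above a set limit at 5 µM in the primary screen, cut at about 50% in these data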
hDAT+cocaine: modulates human dopamine transporter uptake under cocaine; Q01959; LLC-PK1 hDAT cells, [14C]-dopamine uptake with cocaine IC80; actives deviate in either direction; B-score at 10 µM; actives 1.3% (n = 110,000); AID 449768;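 active means Z score or B-score, a plate-position-corrected score, falls beyond the plate's 99.7% confidence bounds, in either direction; inactive means both scores lie inside the 99.7% bounds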
Target sequence (Q01959 whole entry, looked up): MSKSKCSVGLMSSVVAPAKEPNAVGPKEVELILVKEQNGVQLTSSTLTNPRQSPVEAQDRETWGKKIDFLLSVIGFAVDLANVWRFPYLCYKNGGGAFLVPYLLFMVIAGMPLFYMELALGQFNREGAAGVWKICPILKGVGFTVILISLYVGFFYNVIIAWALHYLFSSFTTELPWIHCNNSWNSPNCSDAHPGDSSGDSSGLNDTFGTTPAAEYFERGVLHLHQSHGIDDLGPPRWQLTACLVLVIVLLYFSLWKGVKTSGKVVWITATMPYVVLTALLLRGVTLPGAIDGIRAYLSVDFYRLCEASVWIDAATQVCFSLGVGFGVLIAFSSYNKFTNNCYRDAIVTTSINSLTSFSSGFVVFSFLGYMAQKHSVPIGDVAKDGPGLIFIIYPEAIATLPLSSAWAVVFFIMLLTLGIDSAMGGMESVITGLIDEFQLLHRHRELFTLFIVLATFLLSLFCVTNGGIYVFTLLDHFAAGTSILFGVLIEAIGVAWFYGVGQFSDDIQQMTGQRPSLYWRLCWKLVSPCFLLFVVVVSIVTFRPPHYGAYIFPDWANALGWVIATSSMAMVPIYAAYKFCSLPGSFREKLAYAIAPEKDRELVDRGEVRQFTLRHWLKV
CYP2C9 act: CYP2C9 (human) activation; P11712; recombinant CYP2C9, luciferin-H conversion, luminescence; hits give high values; factor 1 = untreated enzyme, 0 = blocked; activation factor at 5 µM; actives 1.4% (n = 96,000);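 active means activation factor of 2 or more for CYP2C9 at a 5 µM dose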
CYP2C19 act: activators of human cytochrome P450 2C19; P33261; recombinant CYP2C19, luciferin-H EGE luminescence; hits give high values; 0 = fully inhibited enzyme, 1 = untreated enzyme; activation factor at 5 µM; 96,000 tested, under 10 active; AID 1025;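 active means activation factor of at least 2 at 5 µM in the primary screen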
Of the large screens only hits and unclear results are named; the others gave an inactive call.

CCCC(=O)N1CCN(c2ccc(NC(=O)c3ccc(OCC)c([N+](=O)[O-])c3)cc2)CC1	none (no result: D1 mod, hDAT+cocaine)
O=c1c2c3nc4ccccc4nc3n(/N=C/c3cccs3)c2ncn1-c1ccccc1	none (no result: hDAT+cocaine)
Cc1cnc(C(=O)Nc2ccc3c(c2)CCC3)cn1	none
CCS(=O)(=O)N1CCC(C(=O)NCc2ccc(F)cc2Cl)CC1	none
O=C(Nc1ccc2c(c1)OCO2)C1CCCN1C(=O)Nc1cccc(F)c1 (stereo not given)	CYP2C19 inhib 93 (no result: D1 mod)
CCc1ccccc1N1C[C@@]23C=C[C@@H](O2)C(C(=O)OCC(C)C)[C@H]3C1=O (stereo not given in full)	none
CCN(CC)C(=O)c1sc(NC(=O)c2ccoc2C)c(C(=O)OC)c1C	none
O=C(COc1ccccc1Cl)N1CCN(c2ccc([N+](=O)[O-])c(N3CCOCC3)c2)CC1	CYP2C9 inh 85 (no result: D1 mod)
CCOC(=O)c1cc(C#N)c(SCC(=O)c2cc(C#N)c(SC)nc2C)[nH]c1=O	CYP2C9 inh 74.0
COC(=O)N(C)c1ccccc1C(=O)N1CCOCC1	none (no result: D1 mod, CYP2C9 inh, CYP2C19 inhib, CYP2C9 act, CYP2C19 act)
CCOCC(=O)Nc1cccc(Br)c1	none
COC(=O)c1ccc(S(=O)(=O)NCCSc2nnc3c4ccccc4n(C)c3n2)cc1	CYP2C9 inh 94.6, CYP2C19 inhib 67.6
CSCSC1=C(C#N)C(c2ccc(Cl)cc2)C(C(C)=O)=C(C)N1 (stereo not given)	CYP2C9 inh 100, CYP2C19 inhib 98
O=C(O)CCC(NS(=O)(=O)c1ccc(-c2ccccc2)cc1)C(=O)O (stereo not given)	none
O=C(c1cccs1)[C@@H]1[C@@H]2C(=O)N(Cc3ccc4c(c3)OCO4)C(=O)[C@@H]2C2c3ccccc3C=CN21 (stereo not given in full)	CYP2C9 inh 64 (no result: D1 mod, hDAT+cocaine)
O=C(NC12CC3CC(CC(C3)C1)C2)C1=COCCO1	none
CCCOc1ccc(Cc2nc(N)nc(N)n2)cc1	none
CCN1C(=O)c2cccc3cccc1c23	CYP2C9 act 4.1
CC1=CC(C)(C)N(C(=O)C(C)N2C(=O)c3ccccc3C2=O)c2ccc(C)cc21 (stereo not given)	CYP2C19 inhib 83 (no result: D1 mod)
Cc1ccc(S(=O)(=O)Nc2nonc2C)cc1	none (no result: hDAT+cocaine)
Cc1cc(C)nc(SC2=CS(=O)(=O)c3ccccc32)n1	hDAT+cocaine -7.7
COC(=O)CCC(NC(=O)c1cc(-c2ccc3c(c2)OCCO3)oc1C)C(=O)OC (stereo not given)	CYP2C19 inhib 51.8
COc1cccc(NC(=O)CSc2nc(C)cs2)c1	CYP2C19 inhib 81.9 (no result: D1 mod)
CC(=O)Nc1nc(C)c(-c2csc(Nc3ccc(O)cc3)n2)s1	CYP2C9 inh 76
Cc1occc1-c1nnc(SCC(=O)N2c3ccccc3CCc3ccccc32)n1C	none
CCOC(=O)CCCCCNC(=O)c1ccc(F)cc1F	none (no result: D1 mod, CYP2C9 inh, CYP2C19 inhib, CYP2C9 act, CYP2C19 act)
CCOC(=O)CN(C(=O)CSc1nnc(CNc2ccc(F)cc2)n1C)c1ccccc1	none (no result: D1 mod)
COc1ccc2c(C(=O)CN3CCN(c4ccccc4)CC3)c[nH]c2c1	none (no result: D1 mod)
O=C1OC(Nc2ccc(Br)cn2)c2ccccc21 (stereo not given)	none
O=C(Cn1nnc(-c2cc(Cl)ccc2-n2cnnn2)n1)N1CCCc2ccccc21	none
C=C(C)COc1ccc(-c2[nH]ncc2-c2ccccc2)c(O)c1	CYP2C9 inh 83 (no result: D1 mod)
CC(C)C[C@H](NC(=O)OC(C)(C)C)c1nnc(SCc2cccc(F)c2)o1	none
O=C(CC1COc2ccccc2O1)NCc1ccccc1 (stereo not given)	none (no result: CYP2C9 inh, CYP2C19 inhib, CYP2C9 act, CYP2C19 act)
CCOc1ccc(C(C)=O)cc1CC(C(N)=O)C(N)=O	none (no result: D1 mod, hDAT+cocaine)
CC(Sc1nc(-c2ccccc2)cc(C(F)(F)F)n1)C(=O)Nc1sc2c(c1C#N)CCC2 (stereo not given)	CYP2C9 inh 64 (no result: D1 mod)
COc1ccc(OC)c(C2C3=C(CCCC3=O)Nc3nc4ccccc4n32)c1 (stereo not given)	none (no result: CYP2C9 inh, CYP2C19 inhib, hDAT+cocaine, CYP2C9 act, CYP2C19 act)
O=C(OCc1c(Cl)cccc1Cl)c1cccnc1	CYP2C19 inhib 86 (no result: D1 mod)
O=C(O)CC(=O)Nc1cc(Cl)ccc1O	none (no result: D1 mod)
Cc1noc(NS(=O)(=O)c2ccc(NC(=O)COc3ccc(Cl)cc3Cl)cc2)c1C	CYP2C9 inh 71.3 (no result: D1 mod, hDAT+cocaine)
CC(NC(=O)COC(=O)c1ccco1)c1ccccc1 (stereo not given)	none (no result: D1 mod)
CCN(Cc1ccccc1)Cc1c(F)cccc1F	none
FC(F)Sc1ccc(NC(=S)NCC2CCCCC2)cc1	CYP2C19 inhib 96 (no result: D1 mod)
CCc1cc2cc(C(=O)Nc3ccc(C)cc3)sc2s1	none (no result: D1 mod, CYP2C9 inh, CYP2C19 inhib, CYP2C9 act, CYP2C19 act)
O=C(CNS(=O)(=O)c1ccc(Br)s1)N1CCN(c2ncccn2)CC1	CYP2C9 inh 61
COc1ccc(/C=N/NC(=O)c2ccc3ccccc3c2)cc1OS(=O)(=O)c1ccc(NC(C)=O)cc1	CYP2C9 inh 87.4, CYP2C19 inhib 78.0 (no result: D1 mod)
COc1ccc(NS(=O)(=O)c2cc(-c3nnnn3C)ccc2OC)cc1	none
CCc1ccccc1N(CC(=O)N1CCN(c2ccccc2)CC1)S(C)(=O)=O	none
COc1ccc(NC(=O)CSc2nc3c(c(=O)n2-c2ccc(F)cc2)SCC3)cc1	CYP2C9 inh 62
O=C1c2ccccc2C(Nc2ccc3nc(-c4cccnc4)[nH]c3c2)N1Cc1ccco1 (stereo not given)	CYP2C9 inh 93
C=C(C)C(=O)Nc1cccc(C2=NOC3(C2)C[C@H](C(N)=O)N(C(=O)/C=C/C)C3)c1 (stereo not given in full)	none (no result: D1 mod, CYP2C9 inh, CYP2C19 inhib, CYP2C9 act, CYP2C19 act)
CC(=O)N1CCN(c2ccc(NC(=O)c3ccc4c(c3)OCCO4)cc2)CC1	none
CC(C)=CCC(C)(C)C1OCCN1C(=O)Nc1ccccc1 (stereo not given)	CYP2C9 inh 79.6, CYP2C19 inhib 99.5
COc1cc(CNCc2cccs2)ccc1OCc1ccccc1	CYP2C19 inhib 67 (no result: D1 mod)
O=c1[nH]n(-c2ccc(Cl)cc2)c2ncccc12	none (no result: D1 mod)
O=[N+]([O-])c1ccc(N2CCN(S(=O)(=O)Cc3ccccc3)CC2)cc1N1CCOCC1	CYP2C9 inh 53, CYP2C19 inhib 56 (no result: D1 mod)
COc1cccc(NC(=O)C(OC(=O)/C=C/c2ccc3c(c2)OCO3)c2ccccc2)c1 (stereo not given)	CYP2C9 inh 69 (no result: D1 mod)
CCCn1c(N)c(C(=O)CSc2nnc(C3CC3)n2Cc2ccccc2)c(=O)[nH]c1=O	CYP2C9 inh 59 (no result: D1 mod)
CCn1c(COc2cccc(C)c2)nc2ccccc21	none (no result: D1 mod, CYP2C9 inh, CYP2C19 inhib, CYP2C9 act, CYP2C19 act)
CCCCNC(=O)CS(=O)Cc1nc(-c2cccc(C)c2)oc1C (stereo not given)	none
